Shown are actives, neighbours in structure and some others; about 1.5% of the full set was active somewhere.
PLC-beta3 inh – human PLC-beta3 inhibitors, primary screen, biochemical, fluorescence. inhibition, % at 12.2 µM. 1-phosphatidylinositol 4,5-bisphosphate phosphodiesterase beta-3 (Homo sapiens), Q01970. AID 720704, 2013. Purified PLC-beta3, fluorogenic substrate. 370,000 tested, 0.18% active; in the data active = inhibition above about 11%
DAGLB inh – DAGLB lipase inhibitors, primary screen, biochemical, fluorescence, HTS. HEK293T DAGLB membrane lysate, EnzChek fluorogenic substrate. inhibition, % at 5.17 µM. 340,000 tested, 0.059% active. AID 504411, 2011; in the data active = inhibition above about 34%
PLCg1 inh – PLC-gamma1 enzyme inhibitors, primary screen, biochemical, fluorescence, purified enzyme | fluorogenic substrate | 370,000 tested, 0.84% active | 1-phosphatidylinositol 4,5-bisphosphate phosphodiesterase gamma-1 (Homo sapiens), P19174 | inhibition, % at 12.2 µM; in the data active = inhibition above about 9.5%
HGIII-sPLA2 inh – human group III sPLA2 inhibitors, primary screen, biochemical, QFRET, BODIPY PC-A2 liposome substrate. inhibition, % at 12.2 µM. AID 743126, 2013. QFRET BODIPY PC-A2 liposome hydrolysis, fluorescence. 370,000 tested, 0.56% active;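 active = inhibition above mean plus 3 SD of compounds lying within the high and low control bounds, cut at about 19% in these data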
DAGLB inh conf – DAGLB lipase inhibitors, retest, confirmation, biochemical, fluorescence, HEK293T membranes; shares compounds with DAGLB inh; HEK293T DAGLB membrane lysate, EnzChek fluorogenic substrate; inhibition, % at 5.17 µM; 190 tested, 73% active;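 active = mean inhibition over triplicate wells above a set limit taken from the primary lipase screen, cut at about 34% in these data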
Numbers stand for hits; i = inactive; nt = not tested or not shown.

SMILES | PLC-beta3 inh | DAGLB inh | PLCg1 inh | HGIII-sPLA2 inh | DAGLB inh conf
O=[N+]([O-])c1cc([N+](=O)[O-])c2oc(-c3ccccc3)c(Br)c2c1O | nt | 37 | nt | nt | 37
Cc1ccc(C2C(/C=C3/SC(=S)NC3=O)=C(c3cccs3)Oc3ccccc32)cc1 (stereo not drawn) | i | 39 | i | i | 44
COC(=O)[C@@H]1C[C@@H](c2ccccc2)[C@H](C)C1(C)C | i | i | 9.7 | i | nt
COc1ccc(CC2(CO)CCN(Cc3ccc(NC(C)=O)cc3)CC2)cc1 | i | i | i | i | nt
O=C(NN1C(=O)/C(=C/c2ccc(O)c([N+](=O)[O-])c2)SC1=S)c1ccccc1Cl | i | 45 | i | i | 42
O=C(CC1CCCC1)N1CC[C@H]2[C@H](CCCN2Cc2ccccc2)C1 | i | nt | i | i | nt
CCc1ccc(S(=O)(=O)/N=C2\C=C(Nc3ccc(O)cc3)C(=O)c3ccccc32)cc1 | nt | 40 | nt | nt | 51
COc1cccc(-c2nnc(SCC(=O)Nc3cccc4ccccc34)n2Cc2ccco2)c1 | i | nt | i | i | nt
CCN1C(c2ccccc2)=C(c2ccccc2)S/C1=C/C=C1\SC(=S)N(C)C1=O | i | 39 | i | i | i
Cc1cc(C)c(S(=O)(=O)/N=C2\C=C(Nc3ccc(C(=O)O)cc3)C(=O)c3ccccc32)c(C)c1 | i | 36 | i | i | 39
CCOC(=O)C1(Cc2ccccc2)CCN(Cc2cccc(C#N)c2)CC1 | i | nt | i | i | nt
O=[N+]([O-])c1ncccc1OCCOc1ccc(Cl)cc1Cl | i | nt | i | i | nt
COc1ccc(NC(=S)NNc2ccc(S(=O)(=O)Nc3ccccc3C(=O)O)cc2[N+](=O)[O-])cc1 | i | 43 | i | i | 48
NC(=O)C1CCN(c2ncc(Br)cn2)CC1 | i | nt | i | i | nt
COc1cc(CNc2ncnc3c2ncn3[C@H]2CN(Cc3cccc(C(F)(F)F)c3)C[C@@H](COC(C)=O)O2)cc(OC)c1OC | i | nt | i | i | nt
COc1ccc(NC(=O)C2CCCN(S(=O)(=O)c3ccccc3)C2)c(OC)c1 (stereo not drawn) | i | i | 12 | i | nt
COc1ccc(C=NNc2ccc(S(=O)(=O)Nc3ccccc3C(=O)O)cc2[N+](=O)[O-])c(OC)c1 | nt | 43 | nt | nt | 43
O=C1/C(=C/c2ccco2)CCc2ccccc21 | i | i | i | i | nt
Cc1cccc(-c2cccc3c4c([nH]c23)[C@@H]2C[C@H](N(C)C(=O)c3ccccc3C)[C@H]([C@H](C)O)CN2CC4)c1 | i | nt | i | i | nt
Cc1ccc(NC2=C(Cl)C(=O)OC2OC(=O)c2ccco2)c(C)c1 (stereo not drawn) | i | 36 | i | i | i
CC(C)C[C@H](NC(=O)c1[nH]cnc1C(=O)N[C@@H](C)C(=O)OCc1ccccc1)C(=O)OCc1ccccc1 | i | i | 11 | i | nt
O=C(C[n+]1ccccc1)N/N=C/c1ccc(Cl)cc1 | i | i | i | i | nt
CN1CCN(CCn2c(=S)[nH]c3ccccc3c2=O)CC1 | i | i | i | i | nt
Cc1ccc2c(c1)N(S(=O)(=O)c1ccc(CN3C(=O)c4cccnc4C3=O)cc1)CCO2 | i | i | i | i | nt
COc1cccc(C2c3c(oc4ccccc4c3=O)C(=O)N2c2ccccn2)c1 (stereo not drawn) | i | i | i | 20 | nt
SMILES | PLC-beta3 inh | DAGLB inh | PLCg1 inh | HGIII-sPLA2 inh | DAGLB inh conf
Cc1ccc(NC2=C(Cl)C(=O)OC2OC(=O)c2ccco2)cc1C (stereo not drawn) | i | 39 | i | i | 36
COC(=O)N1CCCCC1c1cc(C(=O)NCc2cccnc2)no1 (stereo not drawn) | i | nt | i | i | nt
Cc1ccc(C)c(NC2=C(Cl)C(=O)OC2OC(=O)c2ccco2)c1 (stereo not drawn) | i | 40 | i | i | i
CN(CC#Cc1ccccc1)C(N)=NC(=O)/C=C/c1ccccc1 | i | nt | i | i | nt
COc1ccc(NC(=O)C2CCCN(S(=O)(=O)c3ccc(C)cc3)C2)cc1OC (stereo not drawn) | i | i | i | i | nt
COC(=O)c1sc(C(C)(C)C)cc1CS(=O)(=O)c1ccc(Cl)cc1 | i | i | i | i | nt
CCOc1ccc2c(c1)-c1c(ssc1=S)C(C)(C)N2 | nt | 39 | nt | nt | 35
COc1ccc(-n2c(SCC(=O)Nc3ccc(S(=O)(=O)Nc4nccs4)cc3)nnc2-c2ccco2)cc1 | i | nt | i | i | nt

Screening data (PubChem BioAssay)
